# TIM10 inh = growth inhibitors of isogenic TIM10 control yeast, primary screen, counter-screen for tim10-1 yeast inhibitor project, luminescence, uHTS; S. cerevisiae TIM10 strain growth, BacTiter-Glo luminescence, 24 h; inhibition, % at 10 µM; 1.4% of 330,000 active;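 active = inhibition of 40% or more at the single tested concentration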;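 also: wild-type TIM10 isogenic control strain grown at permissive 25 °C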
# tim23-1 inh = growth inhibitors of tim23-1 mutant yeast, primary screen, luminescence, uHTS; 1.3% of 330,000 active; inhibition, % at 20 µM; S. cerevisiae tim23-1 growth, BacTiter-Glo luminescence, 24 h;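 active = growth inhibition of the mutant yeast at or above 50%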;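 also: temperature-sensitive mutant grown at 25 °C; plate controls were DMSO-treated mutant yeast for no effect and medium wells lacking yeast for full effect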
# PfHsp90 set2 = growth inhibition of PfHsp90-expressing yeast, primary screen, antimalarial PfHsp90 inhibitor project, S. cerevisiae, BacTiter-Glo luminescence, single point, set 2. BacTiter-Glo ATP, 48 h; yeast lacking PDR1 and PDR3 efflux regulators. inhibition, % at 9.4 µM. 0.32% of 310,000 active;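 active = every replicate shows inhibition above about 80%, whatever the replicate mean, limit read from the data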;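 also: 0% = DMSO neutral controls and 100% = 20 µM radicicol positive controls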
# tim10-1 inh = growth inhibitors of tim10-1 mutant yeast, primary screen, luminescence, uHTS; S. cerevisiae tim10-1 ts strain growth, BacTiter-Glo, 24 h; inhibition, % at 20 µM; 2.2% of 330,000 active; AID 463190, 2010;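 active = inhibition of at least 40%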;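 also: mutant grown at 25 °C; 0% = DMSO wells with yeast and 100% = wells holding no yeast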
# NLRP3 yeast inh = NALP3 inflammasome inhibitors in reconstituted yeast, primary screen, luminescence, uHTS. Yeast reconstituted NLRP3/ASC/caspase-1, beta-gal luminescence, 24 h. inhibition, % at 10 µM. 0.39% of 330,000 active. AID 2825, 2010;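 active = inhibition of 50% or more; inactive = inhibition below 50%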;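 also: plate controls were induced DMSO wells for no effect and uninduced yeast grown without galactose for full effect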
# SKKanGAS inh = S. pyogenes SKKanGAS growth inhibitors in kanamycin, primary screen, streptokinase expression inhibitor project, SKKanGAS strain, BacTiter-Glo luminescence | 6 h | inhibition, % at 7.5 µM | 1.3% of 300,000 active | AID 1662, 2009;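 active = mean replicate score, as percent of positive control median, at least 50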;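 also: strain carries kanamycin resistance gene driven by streptokinase promoter and grows in 40 µg/ml kanamycin; loss of luminescence reflects streptokinase promoter inhibition or plain growth inhibition; 0% = median of DMSO wells and 100% = positive control at its reference dose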
# tim10-1 confirm = growth inhibitors of tim10-1 mutant yeast, confirmation, single concentration, luminescence, S. cerevisiae; shares compounds with tim10-1 inh; S. cerevisiae tim10-1 ts strain growth, BacTiter-Glo, 24 h; inhibition, % at 20 µM; 56% of 7,400 active;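 active = inhibition of yeast growth at or above a set limit in either of two repeat tests at 20 µM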;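 also: tim10-1 mutant grown at permissive 25 °C to find synthetic lethal compounds; 0% = DMSO yeast wells and 100% = medium wells without yeast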
# Starred values were filed as active, the others as inactive; . = not tested or not shown. Rows were chosen to be rich in hits. Some 4.6% of all compounds tested hit in one or more screens of this group.
SMILES,TIM10 inh,tim23-1 inh,PfHsp90 set2,tim10-1 inh,NLRP3 yeast inh,SKKanGAS inh,tim10-1 confirm
COc1ccc(C(=O)NCCCN=C2NS(=O)(=O)c3ccccc32)cc1,-5,-4,2,-2,13,-4,.
OCCNC(=S)NCCc1ccccc1,0,8,-28,11,-4,0,.
CCOC(=O)N1CCN(C(=O)c2ccc(NC(C)=O)cc2)CC1,-8,11,-7,-7,11,-2,.
COC(=O)Cn1c(N)[n+](Cc2ccccc2)c2ccccc21,0,-15,13,-4,11,0,.
CCOc1cccc(-c2nnc3sc(C4CCCCC4)nn23)c1,31,40,-20,41*,-20,-3,13
CC(/C=N/NC(=O)Cc1cccs1)=C\c1ccccc1,-16,-7,15,-16,21,-2,.
COc1cccc(C(=O)O/N=C(\N)c2ccccn2)c1,29,33,13,40*,26,-1,46*
O=C1[C@H]2[C@@H](C(=O)N1c1cc(Cl)cc(Cl)c1)[C@]1(C(=O)Nc3ccccc31)N1CCC[C@@H]21,13,31,13,45*,14,-6,26
COc1ccccc1NC(=S)NC(=O)CCc1ccccc1,28,46,7,31,23,-7,.
O=C(CCCN1C(=O)c2cccc3cccc(c23)C1=O)N1CCN(c2ccc(F)cc2)CC1,24,40,0,13,29,7,.
CCOc1ccc(NC(=S)N/N=C(\C)Cc2ccc(OC)cc2)cc1,-5,32,-32,18,15,1,.
c1ccc2c(c1)-c1cccc3c1c-2cc1ccccc13,16,21,.,15,-4,.,.
Cc1cccc(OCCNC(=O)c2cccc(Oc3ccc(C(F)(F)F)cc3[N+](=O)[O-])c2)c1,16,18,-9,29,9,15,.
CCC(=O)c1cc(Br)ccc1OCC(=O)N1CCN(S(=O)(=O)c2ccccc2)CC1,.,.,23,.,.,.,.
CCc1nc(N2CCCCC2C)c2oc3ccccc3c2n1 (stereo not drawn),25,46,17,48*,-19,27,20
COC(=O)c1cc(CNC(=O)c2ccc(S(=O)(=O)N(C)c3ccccc3)cc2)ccc1OC,0,0,-23,7,-4,.,.
CC(=O)OCC1=C(C(=O)O)N2C(=O)C(NC(=O)CC(C)c3ccccc3)C2SC1 (stereo not drawn),7,4,17,-2,6,.,.
COC(=O)c1ccccc1NC(=O)C1CCCN(S(=O)(=O)c2ccccc2)C1 (stereo not drawn),9,39,-1,40*,29,6,29
Cc1ccc(S(C)(=O)=O)cc1C(=O)NC(C)C1CC2CCC1C2 (stereo not drawn),10,-2,7,7,3,6,.
CCOC(=O)/C=C/C(=O)Nc1cccc([N+](=O)[O-])c1,36,38,98*,56*,2,4,71*
CC(=O)Nc1ccc(S(=O)(=O)N2CCCCC2c2cccnc2)cc1 (stereo not drawn),-6,-4,35,11,0,-8,.
FC(F)(F)c1cccc(N2CCN(c3nnnn3-c3ccccc3)CC2)c1,13,26,-13,43*,10,0,14
CCC(=O)N1CCN(c2ccc(NC(=S)NC(=O)c3cc4ccccc4o3)cc2)CC1,5,-1,28,6,7,41,.
O=C(c1ccc2nc(N3CCCCC3)sc2c1)N1CCN(c2ccccn2)CC1,37,49,-50,51*,27,3,35*
CCOC(=O)N(O)c1ccc(C=Cc2ccccc2)cc1,.,.,-3,.,.,.,.
SMILES,TIM10 inh,tim23-1 inh,PfHsp90 set2,tim10-1 inh,NLRP3 yeast inh,SKKanGAS inh,tim10-1 confirm
CN(C(=O)c1ccccc1C(=O)OCC(=O)Nc1ccc(OC(F)F)cc1)c1ccccc1,9,30,-13,43*,22,.,24
O=C(N/N=C\c1ccccn1)C1c2ccccc2Oc2ccccc21,5,24,7,43*,2,21,18
Cc1nc2sc3c(=O)[nH]nnc3c2c(C)c1Br,8,43,-9,42*,14,8,31
O=C(Nc1ccccc1Cl)C1CCCN(c2ncnc3c2nc2n3CCCCC2)C1 (stereo not drawn),22,40,-89,54*,15,1,12
c1ccn2cc(C34CC5CC(CC(C5)C3)C4)nc2c1,36,49,.,53*,0,-11,39*
CN(/N=C/c1ccc([N+](=O)[O-])o1)c1ccccc1,34,37,24,52*,36,-2,41*
N/C(=N\OC(=O)c1cc([N+](=O)[O-])ccc1Cl)c1ccccn1,10,28,10,19,5,-3,.
CC1C2CC(C(CN(C)C)/C2=N/O)C1(C)C (stereo not drawn),-5,16,13,44*,0,-8,9
Cc1ccc(SCCNS(=O)(=O)c2ccc(F)cc2)cc1,-13,36,.,41*,21,1,15
O=C(OCc1ccccc1)c1ccccc1,3,13,12,8,2,6,.
Cc1cc(OC(F)F)ccc1NC(=S)NCCc1ccccc1,28,33,0,48*,33,-10,16
COc1ccc(CCNc2cc(C)[nH]c(=O)c2)cc1OC,11,13,22,-16,4,-1,.
S=P(N1CC1)(N1CC1)N1CC1,6,1,2,1,10,.,.
O=C(CCNS(=O)(=O)c1ccc(Br)s1)NC1CCCC1,-13,13,.,9,-13,-9,.
Cc1cc(C(=O)CSc2nnc(-c3cccs3)o2)c(C)n1-c1ccccc1,27,28,5,48*,5,17,34*
Cc1ccc(C)c(C(=O)OCC(=O)N(C)c2ccccc2)c1,35,44,-28,56*,22,-2,44*
Cn1c(=O)c2sccc2n2c(CCCC(=O)NC3CCN(Cc4ccccc4)CC3)nnc12,-19,-11,19,-3,4,3,.
N/C(=N\OC(=O)CC1CCCCC1)c1ccc([N+](=O)[O-])cc1,29,45,-8,70*,-7,4,51*
